Bioassay records: PubChem, Broad Institute
The list is a sample of the results.
aSyn 5UTR act: Activators via SNCA 5'UTR binding, MLPCN. alpha-synuclein 5'UTR reporter, activators screen. activity score, % (tested at 7.5 µM), hits read low. hit rate 7.1% among 300,000. AID 1814, 2009; in the data active = activity score below about -60%
Numbers without * were called inactive.

Results for COc1cc(-c2onc3ccc(Br)cc23)cc(OC)c1OC ?
aSyn 5UTR act: 66

Results for O=C(Cn1cccc1C(=O)c1ccccc1)NCc1ccccc1Cl ?
aSyn 5UTR act: -74*

What do the screens show for `Cc1sc(NC(=O)c2sc3nc4c(C)cccc4cc3c2N)c(C#N)c1C`?
aSyn 5UTR act: -119*

Results for O=C(c1cc(COc2ccc3c(c2)CCCC3)on1)N1CCCC1 ?
aSyn 5UTR act: -118*

How did CC1C(O)=C(c2nc3ccccc3[nH]2)C(=N)N1c1ccccc1 (configuration not stated) do in these assays?
aSyn 5UTR act: -131*

Results for O=C(/C=C/Nc1ccc(F)cc1Br)c1ccccc1 ?
aSyn 5UTR act: 70

How did COc1ccc(C(=O)NC(=O)Nc2cc(C)ccn2)cc1 do in these assays?
aSyn 5UTR act: 72

What do the screens show for `Cc1ccc(C)c(NC(=S)NNC(=O)c2csc(C(C)C)c2)c1`?
aSyn 5UTR act: -100*

What do the screens show for `Cc1cc(C)c2cc(CN(CC3CCCO3)S(=O)(=O)c3ccc4c(c3)OCCO4)c(=O)[nH]c2c1` (configuration not stated)?
aSyn 5UTR act: -94*

What do the screens show for `O=C(Nc1nc2ccc(F)cc2s1)C1CCN(S(=O)(=O)c2cc([N+](=O)[O-])ccc2Cl)CC1`?
aSyn 5UTR act: -197*

Results for Cc1cc(O)c(-c2cc(C(=O)Nc3cccnc3)[nH]n2)cc1C ?
aSyn 5UTR act: -188*

What do the screens show for `COc1cccc(NC(=O)C(=O)NCCC2CCCCN2S(=O)(=O)c2cccs2)c1` (configuration not stated)?
aSyn 5UTR act: -148*

How did Cc1ccc(-c2nc3cccnc3s2)cc1NC(=O)c1ccco1 do in these assays?
aSyn 5UTR act: -198*

What do the screens show for `O=C(Nc1nnc(C2CC2)o1)c1ccc(S(=O)(=O)N2CCCc3ccccc32)cc1`?
aSyn 5UTR act: 63

How did C=CCn1c(=O)c(C(=O)Nc2ccccc2S(N)(=O)=O)c(O)c2ccccc21 do in these assays?
aSyn 5UTR act: -156*

How did O=C(/C=C/c1ccco1)NCCc1ccccc1 do in these assays?
aSyn 5UTR act: -126*

What do the screens show for `COc1ccc2nc(NC(=O)C3CCCO3)sc2c1` (configuration not stated)?
aSyn 5UTR act: -87*

How did O=C(O)c1ccc(/C=N/Nc2cccc(C(F)(F)F)c2)cc1 do in these assays?
aSyn 5UTR act: -137*

Results for COc1ccccc1NC(=O)N(Cc1ccco1)Cc1cc2ccc(C)c(C)c2[nH]c1=O ?
aSyn 5UTR act: 51

What do the screens show for `C=CCn1cccc(C(=O)Nc2ccc(F)cc2)c1=O`?
aSyn 5UTR act: -101*

Results for Cc1ccc(NC(=O)c2cc3ccccc3o2)cc1Cl ?
aSyn 5UTR act: -270*

How did CCOc1ccc2nc(NC(=O)CSc3nc(SC)ns3)sc2c1 do in these assays?
aSyn 5UTR act: -167*

Results for C/C(=N\NC(=O)c1nn(C)c(C)c1Br)c1ccc(NC(=O)c2ccoc2C)cc1 ?
aSyn 5UTR act: -115*

How did Cc1cc(NC(=O)c2cc(C3CC3)on2)no1 do in these assays?
aSyn 5UTR act: -96*

Results for O=C(Nc1ccc2c(c1)oc1ccccc12)c1ccc(Br)o1 ?
aSyn 5UTR act: -210*

How did CCOc1ccc(NC(=O)CSc2nccn2C)cc1 do in these assays?
aSyn 5UTR act: -65*

How did CCOC(=O)c1c(C)[nH]c2cc(Br)c(O)cc12 do in these assays?
aSyn 5UTR act: -92*

What do the screens show for `CC(=NC1CCCC1)c1c(C)[nH]n(-c2nc3ccccc3s2)c1=O`?
aSyn 5UTR act: 94

How did Cc1nc2nc(-c3ccc(Cl)cc3)nn2c(C)c1Cl do in these assays?
aSyn 5UTR act: -235*

How did Cc1nc2cc(-c3ccccc3)[nH]n2c(=O)c1C do in these assays?
aSyn 5UTR act: -114*

What do the screens show for `C[C@@H]1[C@@H](Sc2ccccc2)CC(=O)O[C@@H]1c1ccc(-c2ccccc2)cc1`?
aSyn 5UTR act: -182*

What do the screens show for `c1cc(-c2cccs2)nc(-c2cccs2)c1`?
aSyn 5UTR act: -104*

How did C=CCNC(=O)c1ccc(-c2nc(-c3ccccc3)cs2)cc1 do in these assays?
aSyn 5UTR act: -102*

What do the screens show for `CCn1c2ccccc2c2cc(CNCc3ccc(OC)cc3OC)ccc21`?
aSyn 5UTR act: 63

What do the screens show for `Cc1ccc(O)c(NC(=O)CCC2CCCCC2)c1`?
aSyn 5UTR act: -152*

What do the screens show for `S=c1nc[nH]c2nc[nH]c12`?
aSyn 5UTR act: 67

What do the screens show for `Cc1c(C)n(CCc2ccccc2)c2ncnc(NCCO)c12`?
aSyn 5UTR act: -146*

Results for N#Cc1nc(-c2ccc(Cl)cc2)oc1NCCc1ccccn1 ?
aSyn 5UTR act: -156*

Results for Cc1cc(N2CCOCC2)nc2ccc(NC(=O)CCC(=O)N3CCN(c4ccccc4)CC3)cc12 ?
aSyn 5UTR act: -87*

What do the screens show for `Cc1ccc(C)c(OCCn2nnc3ccccc32)c1`?
aSyn 5UTR act: -70*

What do the screens show for `CC1N(C)c2cc(NC(=O)c3ccco3)ccc2C1(C)C` (configuration not stated)?
aSyn 5UTR act: -81*

How did O=[N+]([O-])c1cccc(/C=N/N2CCN(Cc3ccccc3)CC2)c1 do in these assays?
aSyn 5UTR act: -115*

How did Nn1c(SCc2ccccc2F)nnc1-c1ccccn1 do in these assays?
aSyn 5UTR act: -125*

Results for COc1cc([C@@H]2c3cc4c(cc3[C@@H](NC3CCN(Cc5ccccc5)CC3)[C@H]3COC(=O)[C@H]23)OCO4)cc(OC)c1O ?
aSyn 5UTR act: 103

How did c1ccc(CSc2nnc(-c3cccnc3)o2)cc1 do in these assays?
aSyn 5UTR act: -123*

Results for Cc1ccc(-c2noc(-c3cc4ccccc4oc3=O)n2)cc1 ?
aSyn 5UTR act: -80*

How did Cc1cnc(NC(=O)CCc2ccccc2)s1 do in these assays?
aSyn 5UTR act: -383*

What do the screens show for `CCN1/C(=C/C=C/c2oc3ccc(-c4ccccc4)cc3[n+]2CC)Oc2ccc(-c3ccccc3)cc21`?
aSyn 5UTR act: 140

Results for Cc1cc(NC(=O)c2ccco2)no1 ?
aSyn 5UTR act: -62*

What do the screens show for `O=C(Nc1ccc2c(c1)oc1ccccc12)c1ccc2c(c1)OCO2`?
aSyn 5UTR act: -233*

How did COc1cc(C(=O)N=c2sc3c(C)ccc(OC)c3n2C)cc(OC)c1OC do in these assays?
aSyn 5UTR act: -222*

Results for Cc1cc(SCC(=O)c2ccccc2)nc(C)n1 ?
aSyn 5UTR act: -115*

How did C/C=C/C(=O)OCC(=O)Nc1nc2ccc(C)cc2s1 do in these assays?
aSyn 5UTR act: -74*

Results for CCOC(=O)c1cn2nc(Oc3ccc(C)cc3)ccc2n1 ?
aSyn 5UTR act: -75*

How did Cn1c(=N)n(CC(=O)c2ccccc2)c2ccccc21 do in these assays?
aSyn 5UTR act: 90

How did COc1ccc(Nc2sc(C(=O)Nc3cccc(Cl)c3)c(N)c2C(=O)Nc2ccccc2OC)cc1 do in these assays?
aSyn 5UTR act: -67*

How did CCOc1ccc(S(=O)(=O)N/N=C2/CC(c3ccccc3)Oc3ccccc32)cc1 (configuration not stated) do in these assays?
aSyn 5UTR act: -66*

How did c1cc2c(cc1Nc1nc(-c3ccc4c(c3)OCO4)cs1)OCCO2 do in these assays?
aSyn 5UTR act: -89*

Results for CC(C)(C)c1ccc(C(=O)NCc2ccccc2)cc1 ?
aSyn 5UTR act: -88*

Results for O=C(COc1ccc(Cl)cc1)Nc1cccc(-c2ccc(N3CCOCC3)nn2)c1 ?
aSyn 5UTR act: -71*
